# Reference: the supplement of paper PMC3545927
# This is one part of the list. The true hit rate is not given. A number with no mark means an inactive call.
# Biological target: furin, P09958
# Test: furin cleavage Z-score vs untreated control; higher = more cleavage, active = 3.5 or more, inactive = 1 or less, 8 variable residues between constant flanks
# In short: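 Reactions of 0.01 ml ran for 7.5, 15 or 30 min in 50 mM HEPES pH 7.5 with CaCl2 and NaCl, at 1:10 enzyme:substrate. In them, purified furin acted on bead-held 8-mer peptides fused to a cDNA oligonucleotide. The cleavage Z-score was obtained by lowess-adjusting log sequencing counts of released DNA against furin-free reactions and scaling by median absolute deviation.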
# Chain of furin, P09958 (P09958 whole entry): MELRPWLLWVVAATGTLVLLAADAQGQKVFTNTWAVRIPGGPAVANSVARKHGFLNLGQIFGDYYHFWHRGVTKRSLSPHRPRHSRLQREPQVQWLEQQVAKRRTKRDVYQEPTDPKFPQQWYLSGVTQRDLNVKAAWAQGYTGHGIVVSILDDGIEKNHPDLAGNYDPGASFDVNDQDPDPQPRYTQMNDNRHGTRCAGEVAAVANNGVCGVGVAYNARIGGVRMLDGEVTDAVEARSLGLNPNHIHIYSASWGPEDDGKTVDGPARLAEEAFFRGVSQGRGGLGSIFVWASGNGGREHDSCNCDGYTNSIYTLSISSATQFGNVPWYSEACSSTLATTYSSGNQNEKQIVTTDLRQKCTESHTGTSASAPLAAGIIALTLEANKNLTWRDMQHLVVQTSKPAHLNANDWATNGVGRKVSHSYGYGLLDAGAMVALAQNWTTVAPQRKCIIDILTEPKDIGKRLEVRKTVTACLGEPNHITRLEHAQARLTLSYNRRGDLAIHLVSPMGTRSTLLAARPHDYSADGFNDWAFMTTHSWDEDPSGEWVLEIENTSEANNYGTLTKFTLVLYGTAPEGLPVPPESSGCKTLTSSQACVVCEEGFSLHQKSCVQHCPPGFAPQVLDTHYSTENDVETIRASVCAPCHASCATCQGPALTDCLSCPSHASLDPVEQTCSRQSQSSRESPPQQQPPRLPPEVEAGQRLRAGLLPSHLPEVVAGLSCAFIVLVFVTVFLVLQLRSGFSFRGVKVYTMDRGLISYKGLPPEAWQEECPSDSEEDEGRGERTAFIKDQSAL
Sequence,furin cleavage Z-score (7.5 min),furin cleavage Z-score (15 min),furin cleavage Z-score (30 min)
CAREFRIIFDAGNASASA [FS-2002],-0.0827,-0.962,-0.343
CAPCEPEPDVAGNASASA [HC1241],-0.464,0.432,-0.805
CATTPVSGSWAGNASASA [HC43],-0.371,0.0296,0.074
CAEVETSTWVAGNASASA [HC2192],-0.139,-0.872,-0.676
CAEVVVSTWVAGNASASA [HC123],0.0781,-2.67,-0.513
CAVALRRRRHAGNASASA [FS-1577],11.1 (active),12.6 (active),9.5 (active)
CAVILLMCAVAGNASASA [HC597],-0.0828,-1.86,-1.55
CAYMNRRRRHAGNASASA [FS-320],5.9 (active),7.94 (active),6.26 (active)
CAPISRRRRHAGNASASA [FS-69],10.5 (active),12.1 (active),10.2 (active)
CAETMRRRRHAGNASASA [FS-928],10.4 (active),11.7 (active),10 (active)
CAELITSCSSAGNASASA [HC1551],-0.448,0.888,-0.654
CACRASGVLTAGNASASA [HC1510],-0.191,-0.919,-0.424
CAPVVTSTWVAGNASASA [HC2159],0.805,0.48,0.275
